# Values joined by “and” are separate entries in the source; they are usually repeats but may differ in a detail not shown here. Equal values may be shown once. In all, about 2,900 compounds were measured (“NF-kB SEAP reporter activity, fold change vs agonist alone”: median about 0.99, highest 2% from about 2.6 on). Shown is part of a subset that was picked to be rich in the highest values.
# How the values were obtained:
# RAW-Dual [1] = assay: NF-kB SEAP reporter activity, fold change vs agonist alone; cytotoxicity flag (confluency mask): not cytotoxic; higher = enhanced NF-kB activity
# Outline: (§1)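 After 50 nL of library stock was delivered by pin tool to RAW-Dual macrophages (50,000 cells/well, DMEM, 384-well plates), a PRR agonist was added 1 h later and the plates were kept at 37 °C, 5% CO2. Twenty hours later, IRF was read from supernatant by QuantiLuc luminescence and NF-κB by QuantiBlue absorbance at 620 nm. Reporter activity is stated as fold change over agonist-alone wells. Wells with IncuCyte confluency under 70% of agonist controls in both mask sets were counted as cytotoxic.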
# RAW-Dual [2] = assay: NF-kB SEAP reporter activity, fold change vs agonist alone; higher = enhanced NF-kB activity
# Outline: as §1
# RAW-Dual [3] = assay: NF-kB SEAP reporter activity, fold change vs agonist alone; cytotoxicity flag (confluency mask): cytotoxic (confluency <70% of control); higher = enhanced NF-kB activity
# Outline: as §1
# [4] = agonist: ODN 1826 (TLR9) 0.5 ug/mL
# [5] = agonist: Pam2CSK4 (TLR2/6) 0.1 ug/mL
# [6] = agonist: Pam3CSK4 (TLR2/1) 0.1 ug/mL
# [7] = library stock concentration (final ~1000-fold dilution): 10 mM, cytotoxicity flag (confluency mask): not cytotoxic, agonist: Imiquimod (TLR7) […]
# [8] = library stock concentration (final ~1000-fold dilution): 10 mM, cytotoxicity flag (confluency mask): not cytotoxic, agonist: MPLA (TLR4) […]
smiles,measurement,setting,value
CC(C)(C)c1[nH]cnc1C=c1[nH]c(=O)c(=Cc2ccccc2)[nH]c1=O (library stock concentration (final ~1000-fold dilution): 10 mM),NF-kB SEAP reporter activity,RAW-Dual [1]; agonist: LPS (TLR4) 0.1 ug/mL,6.1
same,NF-kB SEAP reporter activity,RAW-Dual [1]; [4],3.37
same,NF-kB SEAP reporter activity,RAW-Dual [1]; [5],2.02
same,NF-kB SEAP reporter activity,RAW-Dual [1]; [6],2.3
CC(C)(C)c1[nH]cnc1C=c1[nH]c(=O)c(=Cc2ccccc2)[nH]c1=O,NF-kB SEAP reporter activity,RAW-Dual [2]; [7],2.47
same,NF-kB SEAP reporter activity,RAW-Dual [2]; [8],2.5
O=C(Nc1ccc(O)c(C(=O)O)c1)c1cccc(NC(=O)c2ccco2)c1 (library stock concentration (final ~1000-fold dilution): 10 mM),NF-kB SEAP reporter activity,RAW-Dual [1]; agonist: LPS (TLR4) 0.1 ug/mL,0.971
same,NF-kB SEAP reporter activity,RAW-Dual [1]; [4],0.895
same,NF-kB SEAP reporter activity,RAW-Dual [1]; [5],1.05
same,NF-kB SEAP reporter activity,RAW-Dual [1]; [6],1.06
O=C(Nc1ccc(O)c(C(=O)O)c1)c1cccc(NC(=O)c2ccco2)c1,NF-kB SEAP reporter activity,RAW-Dual [2]; [7],0.942
same,NF-kB SEAP reporter activity,RAW-Dual [2]; [8],0.969
Cl.Cl.c1cc(-c2nc3ccc(OCCCN4CCCC4)cc3o2)ccc1OCCCN1CCCC1 (library stock concentration (final ~1000-fold dilution): 1 mM),NF-kB SEAP reporter activity,RAW-Dual [1]; agonist: LPS (TLR4) 0.1 ug/mL,0.935
same,NF-kB SEAP reporter activity,RAW-Dual [1]; [4],0.224
same,NF-kB SEAP reporter activity,RAW-Dual [1]; [5],1.11
same,NF-kB SEAP reporter activity,RAW-Dual [1]; [6],1.06
Cl.Cl.c1cc(-c2nc3ccc(OCCCN4CCCC4)cc3o2)ccc1OCCCN1CCCC1,NF-kB SEAP reporter activity,"RAW-Dual [2]; library stock concentration (final ~1000-fold dilution): 1 mM, cytotoxicity flag (confluency mask): not cytotoxic, agonist: Imiquimod (TLR7) […]",1.27
same,NF-kB SEAP reporter activity,"RAW-Dual [2]; library stock concentration (final ~1000-fold dilution): 1 mM, cytotoxicity flag (confluency mask): not cytotoxic, agonist: MPLA (TLR4) […]",1.08
COc1ccccc1C(=O)Nc1cc2c(cc1N1CCNCC1C)n(C)c(=O)n2C (configuration not stated),NF-kB SEAP reporter activity,RAW-Dual [2]; [7],1.01
same,NF-kB SEAP reporter activity,RAW-Dual [2]; [8],1.37
COc1ccccc1C(=O)Nc1cc2c(cc1N1CCNCC1C)n(C)c(=O)n2C (configuration not stated) (library stock concentration (final ~1000-fold dilution): 10 mM),NF-kB SEAP reporter activity,RAW-Dual [1]; agonist: LPS (TLR4) 0.1 ug/mL,1.48
same,NF-kB SEAP reporter activity,RAW-Dual [1]; [4],0.383
same,NF-kB SEAP reporter activity,RAW-Dual [1]; [5],0.997
same,NF-kB SEAP reporter activity,RAW-Dual [1]; [6],0.973
CCOC(=O)C(CCc1ccccc1)NC1CSC(c2cccs2)CN(CC(=O)O)C1=O.Cl (configuration not stated) (library stock concentration (final ~1000-fold dilution): 10 mM),NF-kB SEAP reporter activity,RAW-Dual [1]; agonist: LPS (TLR4) 0.1 ug/mL,0.869
same,NF-kB SEAP reporter activity,RAW-Dual [1]; [4],1.04
same,NF-kB SEAP reporter activity,RAW-Dual [1]; [5],0.946
same,NF-kB SEAP reporter activity,RAW-Dual [1]; [6],1.15
CCOC(=O)C(CCc1ccccc1)NC1CSC(c2cccs2)CN(CC(=O)O)C1=O.Cl (configuration not stated),NF-kB SEAP reporter activity,RAW-Dual [2]; [7],1.01
same,NF-kB SEAP reporter activity,RAW-Dual [2]; [8],1.01
NC(=O)c1ccc(-c2nc(-c3ccc4c(c3)OCCO4)c(-c3ccccn3)[nH]2)cc1 (library stock concentration (final ~1000-fold dilution): 10 mM),NF-kB SEAP reporter activity,RAW-Dual [1]; agonist: LPS (TLR4) 0.1 ug/mL,1.81
same,NF-kB SEAP reporter activity,RAW-Dual [1]; [4],1.29
same,NF-kB SEAP reporter activity,RAW-Dual [1]; [5],1.25
same,NF-kB SEAP reporter activity,RAW-Dual [1]; [6],0.913
COc1ccc(-c2nc3cc(C4=NNC(=O)CC4C)ccc3[nH]2)cc1 (configuration not stated),NF-kB SEAP reporter activity,RAW-Dual [2]; [7],1.67
same,NF-kB SEAP reporter activity,RAW-Dual [2]; [8],1.34
NC(=O)c1ccc2[nH]c(-c3ccc(Oc4ccc(Cl)cc4)cc3)nc2c1 (library stock concentration (final ~1000-fold dilution): 10 mM),NF-kB SEAP reporter activity,RAW-Dual [1]; agonist: LPS (TLR4) 0.1 ug/mL,1.71
same,NF-kB SEAP reporter activity,RAW-Dual [1]; [4],1.59
same,NF-kB SEAP reporter activity,RAW-Dual [1]; [5],2.1
same,NF-kB SEAP reporter activity,RAW-Dual [1]; [6],3.55
NC(=O)c1ccc(-c2nc(-c3ccc4c(c3)OCCO4)c(-c3ccccn3)[nH]2)cc1,NF-kB SEAP reporter activity,RAW-Dual [2]; [7],0.743
same,NF-kB SEAP reporter activity,RAW-Dual [2]; [8],1.45
NC(=O)c1ccc2[nH]c(-c3ccc(Oc4ccc(Cl)cc4)cc3)nc2c1,NF-kB SEAP reporter activity,RAW-Dual [2]; [7],1.47
same,NF-kB SEAP reporter activity,RAW-Dual [2]; [8],2.09
COc1ccc(-c2nc3cc(C4=NNC(=O)CC4C)ccc3[nH]2)cc1 (configuration not stated) (library stock concentration (final ~1000-fold dilution): 10 mM),NF-kB SEAP reporter activity,RAW-Dual [1]; agonist: LPS (TLR4) 0.1 ug/mL,1.3
same,NF-kB SEAP reporter activity,RAW-Dual [1]; [4],2.47
same,NF-kB SEAP reporter activity,RAW-Dual [1]; [5],1.8
same,NF-kB SEAP reporter activity,RAW-Dual [1]; [6],1.7
Cl.Cl.Fc1cc(-c2cccc3ncc(-c4cnn(C5CCNCC5)c4)nc23)cc(F)c1CN1CCOCC1,NF-kB SEAP reporter activity,RAW-Dual [2]; [7],0.92
same,NF-kB SEAP reporter activity,RAW-Dual [2]; [8],0.944
Cl.Cl.Fc1cc(-c2cccc3ncc(-c4cnn(C5CCNCC5)c4)nc23)cc(F)c1CN1CCOCC1 (library stock concentration (final ~1000-fold dilution): 10 mM),NF-kB SEAP reporter activity,RAW-Dual [1]; agonist: LPS (TLR4) 0.1 ug/mL,0.349
same,NF-kB SEAP reporter activity,RAW-Dual [1]; [4],0.924
same,NF-kB SEAP reporter activity,RAW-Dual [1]; [5],0.147
same,NF-kB SEAP reporter activity,RAW-Dual [1]; [6],0.912
CCOC(=O)C(CCc1ccccc1)NC(C)C(=O)N1C(=O)N(C)CC1C(=O)O.Cl (configuration not stated),NF-kB SEAP reporter activity,RAW-Dual [2]; [7],0.962
same,NF-kB SEAP reporter activity,RAW-Dual [2]; [8],0.927
CCOC(=O)C(CCc1ccccc1)NC(C)C(=O)N1C(=O)N(C)CC1C(=O)O.Cl (configuration not stated) (library stock concentration (final ~1000-fold dilution): 10 mM),NF-kB SEAP reporter activity,RAW-Dual [1]; agonist: LPS (TLR4) 0.1 ug/mL,1.2
same,NF-kB SEAP reporter activity,RAW-Dual [1]; [4],0.98
same,NF-kB SEAP reporter activity,RAW-Dual [1]; [5],0.83
same,NF-kB SEAP reporter activity,RAW-Dual [1]; [6],1.03
CCC(C)(C)C(=O)OC1CC(C)C=C2C=CC(C)C(CCC3CC(O)CC(=O)O3)C21 (configuration not stated) (library stock concentration (final ~1000-fold dilution): 10 mM),NF-kB SEAP reporter activity,RAW-Dual [3]; agonist: LPS (TLR4) 0.1 ug/mL,2.35
same,NF-kB SEAP reporter activity,RAW-Dual [3]; [4],2.44
same,NF-kB SEAP reporter activity,RAW-Dual [3]; [5],2.12
same,NF-kB SEAP reporter activity,RAW-Dual [3]; [6],3.35
CCC(C)C(=O)OC1CCC=C2C=CC(C)C(CCC3CC(O)CC(=O)O3)C21 (configuration not stated) (library stock concentration (final ~1000-fold dilution): 10 mM),NF-kB SEAP reporter activity,RAW-Dual [1]; agonist: LPS (TLR4) 0.1 ug/mL,3.69
same,NF-kB SEAP reporter activity,RAW-Dual [1]; [4],2.68
same,NF-kB SEAP reporter activity,RAW-Dual [1]; [5],1.45
same,NF-kB SEAP reporter activity,RAW-Dual [1]; [6],2.12
CCC(C)C(=O)OC1CC(O)C=C2C=CC(C)C(CCC(O)CC(O)CC(=O)O)C21 (configuration not stated) (library stock concentration (final ~1000-fold dilution): 10 mM),NF-kB SEAP reporter activity,RAW-Dual [1]; agonist: LPS (TLR4) 0.1 ug/mL,1.01 and 1.04
same,NF-kB SEAP reporter activity,RAW-Dual [1]; [4],1 and 1.02
same,NF-kB SEAP reporter activity,RAW-Dual [1]; [5],1.08 and 1.05
same,NF-kB SEAP reporter activity,RAW-Dual [1]; [6],0.841 and 1.15
CCC(C)C(=O)OC1CCC=C2C=CC(C)C(CCC3CC(O)CC(=O)O3)C21 (configuration not stated),NF-kB SEAP reporter activity,RAW-Dual [2]; [7],2.3
same,NF-kB SEAP reporter activity,RAW-Dual [2]; [8],1.97
CCC(C)C(=O)OC1CC(C)C=C2C=CC(C)C(CCC3CC(O)CC(=O)O3)C21 (configuration not stated) (library stock concentration (final ~1000-fold dilution): 10 mM),NF-kB SEAP reporter activity,RAW-Dual [1]; agonist: LPS (TLR4) 0.1 ug/mL,3.33
same,NF-kB SEAP reporter activity,RAW-Dual [1]; [4],2.62
same,NF-kB SEAP reporter activity,RAW-Dual [1]; [5],1.93
same,NF-kB SEAP reporter activity,RAW-Dual [1]; [6],3.02
CCC(C)C(=O)OC1CC(C)C=C2C=CC(C)C(CCC3CC(O)CC(=O)O3)C21 (configuration not stated),NF-kB SEAP reporter activity,RAW-Dual [2]; [7],2.54
same,NF-kB SEAP reporter activity,RAW-Dual [2]; [8],1.94
CCC(C)(C)C(=O)OC1CC(C)C=C2C=CC(C)C(CCC3CC(O)CC(=O)O3)C21 (configuration not stated),NF-kB SEAP reporter activity,"RAW-Dual [2]; library stock concentration (final ~1000-fold dilution): 10 mM, cytotoxicity flag (confluency mask): cytotoxic (confluency <70% of control), agonist: Imiquimod (TLR7) […]",2.53
same,NF-kB SEAP reporter activity,"RAW-Dual [2]; library stock concentration (final ~1000-fold dilution): 10 mM, cytotoxicity flag (confluency mask): cytotoxic (confluency <70% of control), agonist: MPLA (TLR4) […]",1.95

# — the supplement of paper PMC10037445
